# Unmarked numbers belong to inactive results.
# What was measured:
# Experiment in all cases: log2 ratio of Biotin-Ahx-Ub-VS probe labelling (fragment/DMSO); higher = less target engagement (more negative = stronger competition), active = hit call of the paper (q ≤ 0.05, log2 ratio ≤ -1)
# Settings in all cases: compound concentration: 200 uM; treatment time: 3 h
# UniProt O00507 = biological target: UniProt O00507
# Method in brief: (§1)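 Triplicate samples of HEK293T lysate, 495 µg each, received fragment at 200 µM or vehicle for 3 h, followed by Biotin-Ahx-Ub-VS (0.5 µM final) for 1 h. After NeutrAvidin enrichment of labelled DUBs and LysC/trypsin digestion, peptides were run by diaPASEF LC-MS/MS. The values are average log2 fragment/vehicle ratios from global-median-normalised Spectronaut label-free quantities, tested by unpaired t-test on proteins having ≥2 unique peptides.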
# UniProt P51784 = biological target: UniProt P51784
# UniProt P51784, sequence (P51784 whole entry): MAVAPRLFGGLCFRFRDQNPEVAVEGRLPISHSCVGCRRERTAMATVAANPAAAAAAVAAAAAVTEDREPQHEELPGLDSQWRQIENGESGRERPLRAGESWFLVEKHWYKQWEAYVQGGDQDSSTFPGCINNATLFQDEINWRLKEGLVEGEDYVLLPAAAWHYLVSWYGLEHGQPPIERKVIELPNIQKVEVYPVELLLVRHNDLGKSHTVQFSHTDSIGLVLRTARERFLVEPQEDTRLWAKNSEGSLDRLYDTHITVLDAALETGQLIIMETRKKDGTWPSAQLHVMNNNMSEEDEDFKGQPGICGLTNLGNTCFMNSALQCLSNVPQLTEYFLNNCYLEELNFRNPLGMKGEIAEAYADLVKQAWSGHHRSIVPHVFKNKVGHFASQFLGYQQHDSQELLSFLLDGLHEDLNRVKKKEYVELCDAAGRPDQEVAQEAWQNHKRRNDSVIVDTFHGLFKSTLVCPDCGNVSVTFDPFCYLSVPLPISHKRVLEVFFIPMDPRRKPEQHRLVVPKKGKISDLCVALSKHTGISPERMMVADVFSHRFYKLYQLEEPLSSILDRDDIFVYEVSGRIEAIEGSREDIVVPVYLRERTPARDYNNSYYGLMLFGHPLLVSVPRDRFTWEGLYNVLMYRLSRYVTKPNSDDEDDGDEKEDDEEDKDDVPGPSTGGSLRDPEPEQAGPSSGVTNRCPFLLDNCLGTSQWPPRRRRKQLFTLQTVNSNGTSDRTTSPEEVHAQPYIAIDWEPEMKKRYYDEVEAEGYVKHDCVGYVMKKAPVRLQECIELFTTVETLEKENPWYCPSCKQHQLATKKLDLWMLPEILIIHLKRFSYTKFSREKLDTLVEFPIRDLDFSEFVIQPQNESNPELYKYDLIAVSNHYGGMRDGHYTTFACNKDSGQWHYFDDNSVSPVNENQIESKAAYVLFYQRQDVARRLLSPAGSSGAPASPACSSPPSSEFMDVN
# Method in brief: as §1
# UniProt Q5T2D3 = biological target: T1, UniProt Q5T2D3
# T1 sequence (whole entry): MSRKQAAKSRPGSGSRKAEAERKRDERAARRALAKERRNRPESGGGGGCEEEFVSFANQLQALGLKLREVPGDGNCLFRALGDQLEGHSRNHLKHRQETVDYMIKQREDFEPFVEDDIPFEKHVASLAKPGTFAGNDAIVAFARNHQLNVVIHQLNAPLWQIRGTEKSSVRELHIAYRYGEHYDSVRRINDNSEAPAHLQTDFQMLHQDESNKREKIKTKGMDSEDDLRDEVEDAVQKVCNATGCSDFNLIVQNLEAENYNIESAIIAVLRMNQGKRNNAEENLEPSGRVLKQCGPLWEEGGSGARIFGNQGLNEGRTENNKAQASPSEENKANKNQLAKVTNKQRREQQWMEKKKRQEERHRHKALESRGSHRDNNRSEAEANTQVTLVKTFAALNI
# Method in brief: as §1
# UniProt Q8TE49 = biological target: T2, UniProt Q8TE49
# T2 sequence (whole entry): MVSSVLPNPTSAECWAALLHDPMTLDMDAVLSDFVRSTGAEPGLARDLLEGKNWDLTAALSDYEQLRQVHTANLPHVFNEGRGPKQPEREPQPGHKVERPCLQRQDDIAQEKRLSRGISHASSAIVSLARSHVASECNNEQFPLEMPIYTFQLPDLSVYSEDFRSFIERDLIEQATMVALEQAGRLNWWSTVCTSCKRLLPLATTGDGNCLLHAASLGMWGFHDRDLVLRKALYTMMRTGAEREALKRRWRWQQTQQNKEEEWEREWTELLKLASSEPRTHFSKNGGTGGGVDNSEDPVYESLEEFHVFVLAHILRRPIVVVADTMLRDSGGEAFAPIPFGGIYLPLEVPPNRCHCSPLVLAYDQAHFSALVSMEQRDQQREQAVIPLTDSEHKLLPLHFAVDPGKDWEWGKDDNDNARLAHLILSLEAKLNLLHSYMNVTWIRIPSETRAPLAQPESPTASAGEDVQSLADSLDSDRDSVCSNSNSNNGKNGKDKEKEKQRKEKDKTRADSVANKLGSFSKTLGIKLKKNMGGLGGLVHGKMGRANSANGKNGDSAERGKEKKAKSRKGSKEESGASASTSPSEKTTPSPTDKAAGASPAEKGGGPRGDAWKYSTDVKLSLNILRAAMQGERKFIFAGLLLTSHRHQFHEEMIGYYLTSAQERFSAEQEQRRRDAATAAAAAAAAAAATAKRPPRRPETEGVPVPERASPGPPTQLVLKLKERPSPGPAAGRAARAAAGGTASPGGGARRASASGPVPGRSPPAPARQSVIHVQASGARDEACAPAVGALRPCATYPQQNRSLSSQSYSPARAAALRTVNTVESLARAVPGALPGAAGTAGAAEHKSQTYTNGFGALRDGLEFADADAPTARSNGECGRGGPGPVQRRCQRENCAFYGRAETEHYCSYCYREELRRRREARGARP
# Method in brief: as §1
# UniProt Q9P2H5 = biological target: T3, UniProt Q9P2H5
# T3 sequence (whole entry): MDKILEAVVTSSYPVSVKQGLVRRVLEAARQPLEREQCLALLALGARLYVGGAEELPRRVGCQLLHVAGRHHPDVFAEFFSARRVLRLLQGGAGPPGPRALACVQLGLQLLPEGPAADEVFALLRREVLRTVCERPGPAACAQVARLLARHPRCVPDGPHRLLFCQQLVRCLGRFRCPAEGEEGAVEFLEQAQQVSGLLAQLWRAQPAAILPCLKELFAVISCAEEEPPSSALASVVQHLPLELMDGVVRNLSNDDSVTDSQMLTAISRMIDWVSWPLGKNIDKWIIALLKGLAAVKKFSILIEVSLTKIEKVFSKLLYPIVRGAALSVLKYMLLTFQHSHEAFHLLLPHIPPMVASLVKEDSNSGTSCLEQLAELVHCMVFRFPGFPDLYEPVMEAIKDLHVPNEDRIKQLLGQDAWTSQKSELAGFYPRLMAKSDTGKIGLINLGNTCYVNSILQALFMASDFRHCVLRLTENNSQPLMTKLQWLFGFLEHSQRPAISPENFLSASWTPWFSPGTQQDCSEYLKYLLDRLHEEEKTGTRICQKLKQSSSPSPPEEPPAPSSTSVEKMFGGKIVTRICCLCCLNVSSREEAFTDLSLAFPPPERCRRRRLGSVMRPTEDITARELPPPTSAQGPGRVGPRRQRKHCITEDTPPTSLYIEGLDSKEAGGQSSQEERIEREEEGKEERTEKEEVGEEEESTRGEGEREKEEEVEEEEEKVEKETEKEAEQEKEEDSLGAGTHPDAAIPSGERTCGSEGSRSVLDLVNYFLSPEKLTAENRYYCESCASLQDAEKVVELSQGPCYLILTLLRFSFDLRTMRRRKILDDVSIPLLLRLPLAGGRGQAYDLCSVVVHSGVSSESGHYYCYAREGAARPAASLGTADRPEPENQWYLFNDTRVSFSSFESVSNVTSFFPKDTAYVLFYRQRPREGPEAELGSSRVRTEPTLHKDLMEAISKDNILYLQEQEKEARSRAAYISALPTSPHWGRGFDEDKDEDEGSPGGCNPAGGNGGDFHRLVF
# Method in brief: as §1
# UniProt Q9UGI0 = biological target: T4, UniProt Q9UGI0
# T4 sequence (whole entry): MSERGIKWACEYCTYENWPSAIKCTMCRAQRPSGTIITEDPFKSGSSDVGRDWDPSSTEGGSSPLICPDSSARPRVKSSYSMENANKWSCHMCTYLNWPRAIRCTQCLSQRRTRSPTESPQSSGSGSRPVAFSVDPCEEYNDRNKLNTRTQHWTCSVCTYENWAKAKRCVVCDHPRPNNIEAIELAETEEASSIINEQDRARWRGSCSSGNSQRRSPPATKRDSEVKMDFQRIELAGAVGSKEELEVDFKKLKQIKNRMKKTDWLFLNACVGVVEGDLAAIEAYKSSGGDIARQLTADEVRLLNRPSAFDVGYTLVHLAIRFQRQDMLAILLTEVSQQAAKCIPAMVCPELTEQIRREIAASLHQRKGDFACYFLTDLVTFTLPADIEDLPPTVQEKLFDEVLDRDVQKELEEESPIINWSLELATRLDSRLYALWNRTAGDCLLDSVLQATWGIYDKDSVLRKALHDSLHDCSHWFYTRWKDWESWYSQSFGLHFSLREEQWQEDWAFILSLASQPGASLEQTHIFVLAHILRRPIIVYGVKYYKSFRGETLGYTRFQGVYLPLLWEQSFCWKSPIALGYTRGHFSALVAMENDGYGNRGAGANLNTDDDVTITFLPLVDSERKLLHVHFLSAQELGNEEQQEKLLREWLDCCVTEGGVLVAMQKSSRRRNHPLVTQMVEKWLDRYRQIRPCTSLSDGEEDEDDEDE
# Method in brief: as §1
# YOD1 = biological target: T5, YOD1 (UniProt Q5VVQ6)
# T5 sequence (whole entry): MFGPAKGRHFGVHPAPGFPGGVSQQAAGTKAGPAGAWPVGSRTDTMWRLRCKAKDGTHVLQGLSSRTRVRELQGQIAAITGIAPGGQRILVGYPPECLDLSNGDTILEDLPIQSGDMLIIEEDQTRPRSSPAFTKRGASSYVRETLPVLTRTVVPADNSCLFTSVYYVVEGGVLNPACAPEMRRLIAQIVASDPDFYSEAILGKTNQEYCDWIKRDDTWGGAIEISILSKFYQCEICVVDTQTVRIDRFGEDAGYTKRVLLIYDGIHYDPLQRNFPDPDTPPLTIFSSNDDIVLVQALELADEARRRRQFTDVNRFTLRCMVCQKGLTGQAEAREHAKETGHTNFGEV
# Method in brief: as §1
# UniProt O00507, sequence (O00507 whole entry, the tested form may be a part): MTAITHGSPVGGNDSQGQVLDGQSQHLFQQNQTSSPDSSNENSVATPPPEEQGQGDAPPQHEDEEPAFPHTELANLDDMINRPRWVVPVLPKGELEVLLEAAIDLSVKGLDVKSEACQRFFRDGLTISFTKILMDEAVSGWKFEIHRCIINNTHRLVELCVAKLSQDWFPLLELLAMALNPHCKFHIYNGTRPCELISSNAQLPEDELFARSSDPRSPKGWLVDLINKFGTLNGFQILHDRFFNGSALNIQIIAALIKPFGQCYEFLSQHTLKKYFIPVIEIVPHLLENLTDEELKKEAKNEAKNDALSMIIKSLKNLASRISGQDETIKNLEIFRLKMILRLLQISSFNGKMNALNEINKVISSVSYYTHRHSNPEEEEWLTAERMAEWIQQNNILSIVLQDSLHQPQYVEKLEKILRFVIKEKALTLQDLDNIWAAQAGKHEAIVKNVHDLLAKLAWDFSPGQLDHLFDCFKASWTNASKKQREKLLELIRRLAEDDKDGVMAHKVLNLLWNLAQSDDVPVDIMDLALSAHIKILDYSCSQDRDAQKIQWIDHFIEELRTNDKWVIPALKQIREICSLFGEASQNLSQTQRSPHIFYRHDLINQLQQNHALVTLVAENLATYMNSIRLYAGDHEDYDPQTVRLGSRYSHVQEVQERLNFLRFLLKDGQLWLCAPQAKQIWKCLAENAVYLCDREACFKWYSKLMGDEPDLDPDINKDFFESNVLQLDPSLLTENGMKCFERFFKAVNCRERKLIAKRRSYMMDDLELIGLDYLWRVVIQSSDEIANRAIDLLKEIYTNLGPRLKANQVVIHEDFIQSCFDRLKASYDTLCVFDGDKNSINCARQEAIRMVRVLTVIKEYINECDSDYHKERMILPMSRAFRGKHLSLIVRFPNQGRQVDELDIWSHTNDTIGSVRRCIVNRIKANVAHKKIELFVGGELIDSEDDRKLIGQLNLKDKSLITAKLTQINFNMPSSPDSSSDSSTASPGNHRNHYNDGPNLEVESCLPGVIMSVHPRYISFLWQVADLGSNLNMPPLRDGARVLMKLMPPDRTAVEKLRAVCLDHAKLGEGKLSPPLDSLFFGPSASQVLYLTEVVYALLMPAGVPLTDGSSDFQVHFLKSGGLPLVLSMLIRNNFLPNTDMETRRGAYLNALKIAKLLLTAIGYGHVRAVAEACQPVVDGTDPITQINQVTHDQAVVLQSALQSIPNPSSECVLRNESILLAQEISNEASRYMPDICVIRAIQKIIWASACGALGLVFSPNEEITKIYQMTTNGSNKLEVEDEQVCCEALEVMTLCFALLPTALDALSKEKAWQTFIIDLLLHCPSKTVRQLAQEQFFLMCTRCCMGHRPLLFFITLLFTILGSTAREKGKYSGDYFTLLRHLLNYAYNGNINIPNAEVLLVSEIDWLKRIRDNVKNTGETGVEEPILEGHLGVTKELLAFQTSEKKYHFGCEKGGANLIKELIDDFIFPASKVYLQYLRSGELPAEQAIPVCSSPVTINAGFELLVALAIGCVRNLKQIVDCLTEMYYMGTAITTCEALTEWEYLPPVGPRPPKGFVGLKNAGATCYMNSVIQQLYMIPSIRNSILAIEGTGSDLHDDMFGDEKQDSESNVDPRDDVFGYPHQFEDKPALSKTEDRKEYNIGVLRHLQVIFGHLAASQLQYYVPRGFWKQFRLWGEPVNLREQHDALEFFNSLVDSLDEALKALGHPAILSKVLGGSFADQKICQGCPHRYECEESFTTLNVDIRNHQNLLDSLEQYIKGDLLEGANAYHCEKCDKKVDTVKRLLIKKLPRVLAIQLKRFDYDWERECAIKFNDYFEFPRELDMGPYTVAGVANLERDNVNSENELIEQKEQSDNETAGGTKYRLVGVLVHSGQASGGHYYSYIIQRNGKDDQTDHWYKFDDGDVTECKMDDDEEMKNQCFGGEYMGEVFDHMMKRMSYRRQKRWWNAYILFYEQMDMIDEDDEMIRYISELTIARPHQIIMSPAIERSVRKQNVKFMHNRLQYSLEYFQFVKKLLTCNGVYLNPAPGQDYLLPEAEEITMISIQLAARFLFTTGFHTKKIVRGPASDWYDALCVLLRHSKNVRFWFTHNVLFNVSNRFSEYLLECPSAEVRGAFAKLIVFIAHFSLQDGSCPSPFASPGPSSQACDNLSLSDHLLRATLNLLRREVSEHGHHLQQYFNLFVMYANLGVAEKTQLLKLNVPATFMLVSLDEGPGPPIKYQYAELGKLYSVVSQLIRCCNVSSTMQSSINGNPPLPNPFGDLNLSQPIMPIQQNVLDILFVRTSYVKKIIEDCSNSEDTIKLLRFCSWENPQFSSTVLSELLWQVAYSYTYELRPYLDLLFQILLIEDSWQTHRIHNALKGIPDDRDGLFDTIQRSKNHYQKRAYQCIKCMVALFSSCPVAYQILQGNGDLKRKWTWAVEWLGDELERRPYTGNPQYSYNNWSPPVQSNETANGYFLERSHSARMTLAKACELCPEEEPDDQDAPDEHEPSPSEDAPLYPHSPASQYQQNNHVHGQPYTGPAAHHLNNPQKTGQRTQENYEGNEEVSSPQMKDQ
SMILES,log2 ratio of Biotin-Ahx-Ub-VS probe labelling (UniProt O00507),log2 ratio of Biotin-Ahx-Ub-VS probe labelling (UniProt P51784),log2 ratio of Biotin-Ahx-Ub-VS probe labelling (UniProt Q5T2D3),log2 ratio of Biotin-Ahx-Ub-VS probe labelling (UniProt Q8TE49),log2 ratio of Biotin-Ahx-Ub-VS probe labelling (UniProt Q9P2H5),log2 ratio of Biotin-Ahx-Ub-VS probe labelling (UniProt Q9UGI0),log2 ratio of Biotin-Ahx-Ub-VS probe labelling (YOD1)
Cc1cccc(C(CNC(=O)CCl)N2CCOCC2)c1.Cl (stereo not drawn),0.29,-0.0777,-0.329,-0.249,-0.237,0.0449,-0.28
COc1ccc(-c2csc(NC(=O)CCl)n2)cc1,-0.576,-0.0937,-0.257,-0.479,-0.528,-2.09 (active),-0.00199
CN1c2ccccc2C(NC(=O)CCl)CS1(=O)=O (stereo not drawn),-0.0151,-0.0186,-0.275,-2.63 (active),-0.164,-0.46,-0.0718
Cc1cnc2[nH]cc(CCNC(=O)CCl)c2c1,-0.277,0.0378,-0.197,-0.5,0.0093,-0.444,-0.097
Cc1ccc(C)c(NC(=O)CCl)c1,-0.612,-0.335,-0.41,-0.57,-0.295,-0.449,-0.599
Cc1ccccc1OCC(=O)N1CCN(C(=O)CCl)CC1,0.258,-0.215,-0.106,-0.335,-0.172,-0.104,-0.00243
CS(=O)(=O)N1CCCN(C(=O)CCl)CC1,0.0618,-0.0587,-0.154,-0.261,-0.224,-0.469,0.146
COc1ccc(C2CCCN2C(=O)CCl)c(OC)c1 (stereo not drawn),0.129,-0.237,-0.139,-0.514,-0.249,-0.113,-0.0199
O=C(CCl)NC1CCN(C(=O)C2CCCCC2)CC1,-0.257,0.122,0.0478,-0.283,0.125,-0.0541,-0.0714
